Records with an inconclusive call do not appear. Activity calls are given as the source filed them. Calls come from the whole dose curve; as a rule, active = well fitted inhibition curve with a large enough effect; inconclusive = small, poorly fitted or top-dose-only effect, or effect the other way; inactive = no such curve, though single readings can be large or run the other way.
Biological target: Nuclear receptor ROR-gamma (Mus musculus) (UniProt P51450)
Assay: Concentration response confirmation assay for inhibitors of ROR gamma transcriptional activity
Settings: Drosophila S2 Gal4-RORgamma UAS-luciferase, 20 h; series mostly up to 46.1 µM
From the text: NIH Molecular Libraries Probe Production Network [MLPCN] NIH Chemical Genomics Center [NCGC] MLPCN Grant: R03 DA026211-01 Assay Provider: Dan Littman, New York University Assay Overview: The retinoic acid-related orphan receptor (ROR) gamma is a transcription factor that has a central role in the differentiation of Th17 cells, a subset of T helper cells that secrete the inflammatory cytokines IL-17, IL-17F, and IL-22. Th17 cells have been implicated in graft versus host disease, autoimmune disease and asthma. ROR gamma is induced in naive T helper cells in the presence of TGF-beta combined with IL-6, IL-21, or IL-23, and thereafter directs the expression of the Th17 lineage cytokines. To study the mechanism of action of ROR gamma, an insect cell-based assay was screened. This Drosophila Schneider cell line was stably transfected with two vectors: a gene expressing a fusion of the Gal4 DNA binding domain and ROR gamma transactivation domain under the control of the metallothionine promoter and a Photinus luciferase reporter regulated by the Gal4 binding site enhancer, UAS. […] Small molecule inhibitors of ROR gamma activity are detected by a decrease in luciferase reporter activity.
Assay Protocol Summary: For screening, 600 cells in 4 uL/well were dispensed into white solid 1536-well plates (Grenier) using a solenoid-based dispenser. Following transfer of 23 nL compound or DMSO vehicle by a pin tool, the plates were incubated 1 hr at ambient temperature, and 1 uL/well copper sulfate (700 uM final concentration) was added. The plates were centrifuged 15 s at 1000 RPM and incubated 20 hr at ambient temperature. After addition of 1.5 uL Photinus luciferase detection reagent, the plates were incubated 10 min at ambient temperature and then read by an ViewLux (Perkin Elmer) to detect luminescence. Keywords: NIH Roadmap, MLPCN, MLI, MLSMR, qHTS, NCGC, qHTS, nuclear hormone receptor, retinoic acid-related orphan receptor, ROR gamma

Nuclear receptor ROR-gamma (Mus musculus), sequence (P51450 whole entry, looked up): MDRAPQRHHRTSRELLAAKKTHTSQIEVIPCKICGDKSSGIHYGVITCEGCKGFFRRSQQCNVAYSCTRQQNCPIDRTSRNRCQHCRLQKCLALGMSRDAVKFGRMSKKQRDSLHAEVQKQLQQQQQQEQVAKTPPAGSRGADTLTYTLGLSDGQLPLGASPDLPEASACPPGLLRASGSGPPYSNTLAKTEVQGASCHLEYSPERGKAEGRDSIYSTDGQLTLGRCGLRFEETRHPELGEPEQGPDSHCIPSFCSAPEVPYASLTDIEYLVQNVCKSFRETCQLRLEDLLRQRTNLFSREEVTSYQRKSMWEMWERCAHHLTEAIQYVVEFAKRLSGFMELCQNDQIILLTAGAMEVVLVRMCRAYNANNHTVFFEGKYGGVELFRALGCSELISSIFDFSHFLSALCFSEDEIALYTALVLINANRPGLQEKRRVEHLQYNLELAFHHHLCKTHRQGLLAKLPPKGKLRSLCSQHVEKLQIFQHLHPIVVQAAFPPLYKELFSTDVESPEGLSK

| SMILES | Potency |
| --- | --- |
| Cc1nc2ccccc2c(=O)n1-c1cc([N+](=O)[O-])cc([N+](=O)[O-])c1 | inactive |
| Cn1ncnc2c(=O)n(C)c(=O)nc1-2 | 0.996 µM (active) |
| O=C(Nc1ncc(Cc2ccccc2)s1)C1=NCCN1 | 9.96 µM (active) |

— PubChem BioAssay AID2762 (National Center for Advancing Translational Sciences (NCATS), 2010)
